In PubChem BioAssay AID1946 (Johns Hopkins Ion Channel Center, 2009) one finds activity change vs negative control data, which are given here for 101 molecules.

Among all 2,400 compounds or so, about 180 (7.5%) were called active. The full list was thinned out, with actives kept by preference. Values without a mark were called inactive.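 How the source made its calls: active means readout below zero, meaning a drop past 3 SD under the dofetilide-free negative control mean; inactive means the rest.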

Potassium voltage-gated channel subfamily KQT member 2 (Rattus norvegicus), sequence (O88943 whole entry, looked up): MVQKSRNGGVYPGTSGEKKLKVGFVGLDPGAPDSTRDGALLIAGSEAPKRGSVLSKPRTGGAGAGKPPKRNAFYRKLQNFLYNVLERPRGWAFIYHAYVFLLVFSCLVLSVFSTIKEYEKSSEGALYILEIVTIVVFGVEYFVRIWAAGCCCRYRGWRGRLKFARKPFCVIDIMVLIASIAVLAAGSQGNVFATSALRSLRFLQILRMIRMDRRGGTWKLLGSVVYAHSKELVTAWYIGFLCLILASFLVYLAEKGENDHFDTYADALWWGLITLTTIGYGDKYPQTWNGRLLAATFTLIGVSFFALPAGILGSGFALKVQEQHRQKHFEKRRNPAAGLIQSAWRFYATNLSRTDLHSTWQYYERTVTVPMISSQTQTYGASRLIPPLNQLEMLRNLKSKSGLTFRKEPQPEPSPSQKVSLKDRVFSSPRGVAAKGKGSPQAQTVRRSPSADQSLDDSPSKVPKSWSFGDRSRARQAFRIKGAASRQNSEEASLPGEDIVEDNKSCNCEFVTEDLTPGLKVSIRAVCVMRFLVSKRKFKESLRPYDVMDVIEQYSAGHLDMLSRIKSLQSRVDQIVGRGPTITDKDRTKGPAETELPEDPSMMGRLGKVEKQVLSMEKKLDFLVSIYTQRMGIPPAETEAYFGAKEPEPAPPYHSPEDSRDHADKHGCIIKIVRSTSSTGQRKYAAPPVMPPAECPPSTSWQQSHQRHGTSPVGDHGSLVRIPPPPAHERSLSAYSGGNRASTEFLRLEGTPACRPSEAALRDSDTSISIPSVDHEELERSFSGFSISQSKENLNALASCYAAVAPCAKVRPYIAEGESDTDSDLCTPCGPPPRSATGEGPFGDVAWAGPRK

This assay has as its target Potassium voltage-gated channel subfamily KQT member 2 (Rattus norvegicus) (UniProt O88943). Nature of the assay: rat KCNQ2 channel inhibition by compounds alone, confirmation, counter-screen for hERG block protector project, cell-based, CHO, FluxOR thallium flux (AID 1946). Conditions: CHO-KCNQ2 cells, FluxOR thallium flux fluorescence; at 10 µM; stronger effect = lower value; zero marks the 3-SD hit cutoff. A general note: Counterscreens check selectivity or assay interference.
Turning to `CCOc1ccc(C(C)NC(=S)NC2CCCCC2)cc1` (stereo unspecified), the activity change vs negative control is 40.9%.

As to `Cc1ccc2oc3c(c(=O)c2c1)C(c1cccs1)N(CCCN(C)C)C3=O` (stereo unspecified), the activity change vs negative control was 21.6%.

With `Cc1oc(-c2cccs2)nc1CN1CCC(C(=O)N2CCCC2)CC1`, the activity change vs negative control was 12.1%.

Turning to `CCOC(=O)c1c(NC(=O)CN2CCN(C(=O)c3ccco3)CC2)sc2c1CCCC2`, the activity change vs negative control was 39%.

On to `CCOc1ccc(-c2c(=O)n(O)c3ccccc3[n+]2[O-])cc1`, for which the activity change vs negative control was 83.3%.

As for `O=C(CCc1ccccc1)Nc1nccs1`, the activity change vs negative control was 4.5%.

As for `O=C(NC(=S)N1CCN(Cc2ccc3c(c2)OCO3)CC1)c1cccc(Br)c1`, the activity change vs negative control was 61%.

Regarding `COc1ccccc1C(=O)COC(=O)c1ccc(-n2cnnn2)cc1`, the activity change vs negative control was -0.2% (active).

As to `C=CCc1cccc(C2Nc3ccccc3C(=O)N2O)c1O` (stereo unspecified), the activity change vs negative control is 19%.

With `O=c1ccc(N=Nc2ccccc2)ccc1O`, the activity change vs negative control is 109%.

Consider `CCOC(=O)C1=C(c2ccccc2)NC(=O)NC1c1ccc(O)c(Cl)c1` (stereo unspecified), for which the activity change vs negative control is 23.1%.

For the molecule `CCCOc1ccc(CN(CCC#N)C(=S)NC(=O)c2ccccc2)cc1`, the activity change vs negative control is 35.1%.

Turning to `CCCCNC(=S)NNC(=O)c1ccc2c(c1)OCO2`, the activity change vs negative control was -2.9% (active).

As to `O=C(N/N=C/c1cc([N+](=O)[O-])ccc1O)c1ccc(COc2ccc3c(c2)CCC3)o1`, the activity change vs negative control was -19.7% (active).

For the molecule `CCCn1c(=S)[nH]c2sc3c(c2c1=O)CCCC3`, the activity change vs negative control is 95%.

Take `Cc1ccc(C(=O)Sc2cccccc2=O)cc1`: the activity change vs negative control was 102%.

For `CCOc1ccc(-n2cnc3sc(C)c(C)c3c2=O)cc1`, the activity change vs negative control was 3%.

For `CC1CCN(C(=S)NC(=O)c2cccs2)CC1`, the activity change vs negative control was 23.7%.

For the molecule `O=C(Nc1nnc(-c2ccccc2)o1)c1ccc(Cl)cc1`, the activity change vs negative control is 13.6%.

In the case of `Cc1ccc(C(C)C)c(OCc2n[nH]c(=S)o2)c1`, the activity change vs negative control is 32.2%.

`CC(C)OC(=O)c1c(NS(=O)(=O)c2ccccc2)sc2c1CCCC2`: the activity change vs negative control is 31%.

Take `Cc1nn(-c2ccccc2)c(Cl)c1/C=C1\SC(=S)NC1=O`: the activity change vs negative control was 81.9%.

Regarding `CC(C)COn1c(=S)[nH]c2ccccc2c1=O`, the activity change vs negative control is 34.7%.

Consider `S=C(NCCc1ccccc1)NCCN1CCOCC1`, for which the activity change vs negative control was 11.5%.

`Cc1ccc(C(=O)NC(C)c2ccc(C)c(C)c2)s1` (stereo unspecified): the activity change vs negative control was 53.7%.

Regarding `COc1ccccc1NC(=O)C(=O)NNC(=O)COc1ccc2ccccc2c1`, the activity change vs negative control was 115%.

Regarding `O=c1c2ccccc2[nH]c(=S)n1CCc1ccccc1`, the activity change vs negative control was 33.3%.

Turning to `C=CCn1c(=S)[nH]c2sc3c(c2c1=O)CCC3`, the activity change vs negative control was 64.2%.

As for `C=CCSC1=C(C#N)C(c2ccccc2)CC(=O)N1` (stereo unspecified), the activity change vs negative control was -8.8% (active).

With `CC1c2nc3ccccc3n2C(CC(=O)NCCCN2CCOCC2)C(=O)N1Cc1ccccc1` (stereo unspecified), the activity change vs negative control is 12%.

`O=C(NC(=S)NNC(=O)[C@H]1C[C@@H]1c1ccccc1)c1cccc(F)c1`: the activity change vs negative control is -9% (active).

For `Cc1cccc(NC(=O)CN2C(=O)S/C(=C\c3ccc(-c4cccc(C(=O)O)c4C)o3)C2=O)c1`, the activity change vs negative control is -0.8% (active).

In the case of `C=CCN(c1ccc(Cl)cc1)S(=O)(=O)c1cccc(C(=O)O)c1`, the activity change vs negative control is 26.2%.

With `Cc1cccnc1NC(=O)c1csnn1`, the activity change vs negative control is 14.2%.

`CCN1C(=O)/C(=C/c2ccc(C)s2)NC1=S`: the activity change vs negative control is 65.6%.

In the case of `CCCCCn1c(=S)[nH]c2ncccc2c1=O`, the activity change vs negative control was 48.4%.

As to `Oc1c(Br)cc(Br)cc1CNc1cccc2cccnc12`, the activity change vs negative control was -1.8% (active).

In the case of `COc1ccccc1NC(=O)C1CCCN1C(=O)NCc1ccccc1` (stereo unspecified), the activity change vs negative control is -1.2% (active).

Consider `Cc1ccc(/C=C/C(=O)c2ccccc(=O)c2O)c(C)c1`, for which the activity change vs negative control was 63.1%.

For `Fc1cccc2sc(Nc3nnc(-c4ccccc4)o3)nc12`, the activity change vs negative control is 109%.

Regarding `COc1cc2c(cc1OC)C(C)N(C(=S)NC(=O)c1ccccc1)CC2` (stereo unspecified), the activity change vs negative control is 18.6%.

With `CCn1c(SCC(=O)NC(=O)NCc2ccco2)nc2sc(C)c(C)c2c1=O`, the activity change vs negative control is 43.3%.

Turning to `CSc1ccccc1-n1nnnc1SCC(=O)Nc1cc(C)ccc1C`, the activity change vs negative control was 2.3%.

In the case of `Cc1cccc(NC(=S)NC(=O)c2ccc(Br)o2)c1C`, the activity change vs negative control is 27.3%.

As for `O=C(Nc1ccc(Oc2cccnc2)cc1)c1cccc([N+](=O)[O-])c1`, the activity change vs negative control was 13.8%.

On to `Cc1ccccc1OCC(=O)NNC(=O)c1ccc2c(=O)n3c(nc2c1)CCC3`, for which the activity change vs negative control was -0.9% (active).

In the case of `O=C(NC(=S)N1CCc2ccccc21)c1ccccc1Br`, the activity change vs negative control is 126%.

With `CN(C)CCNc1ncnc2c1sc1nc(N3CCCC3)c3c(c12)CC(C)(C)OC3`, the activity change vs negative control is 8.8%.

Consider `C=CCN(CC=C)C(=S)NC(=O)Cc1cccc2ccccc12`, for which the activity change vs negative control is 25.1%.

Turning to `Cc1ccc(/C(O)=C/C(=O)C(=O)NC23CC4CC(CC(C4)C2)C3)cc1`, the activity change vs negative control is 32.5%.

As for `Cc1ccc(Cn2nnc3c(=O)n(CC(=O)N4CCCc5ccccc54)cnc32)cc1`, the activity change vs negative control is 13%.

As for `COc1ccc(C(=O)NC(=S)N2CCC(C)CC2)cc1Br`, the activity change vs negative control was 74.7%.

As for `Cc1ccc(CNC(=O)c2ccc(CNc3c(N4CCCC4)c(=O)c3=O)cc2)cc1`, the activity change vs negative control was -1.7% (active).

For `CCC(c1nnc(SCC(=O)NCCc2ccc(Cl)cc2Cl)o1)N(C)C` (stereo unspecified), the activity change vs negative control was -0.1% (active).

Regarding `O=[N+]([O-])c1ccc(-c2ccc(/C=N/n3cnnc3)o2)c(Br)c1`, the activity change vs negative control was 3.2%.

As for `O=C(COc1ccc(Cl)cc1Cl)NC(=S)Nc1ccccc1C(=O)O`, the activity change vs negative control is 10.9%.

Regarding `O=C(N/N=C/c1ccc2cccc(OCc3ccccc3)c2n1)c1ccc(Br)cc1`, the activity change vs negative control was 12%.

For the molecule `CCCCC(=O)Nc1ccc(NCc2ccc(C)s2)cc1`, the activity change vs negative control was 66.2%.

On to `CC(C)(C)c1ccc(C(=O)CC(=O)c2cc(Cl)ccc2O)cc1`, for which the activity change vs negative control was 9.8%.

For `COc1ccc(Cn2c(O)cc(=O)[nH]c2=O)cc1`, the activity change vs negative control is 1.4%.

As for `CCSc1nc2c(sc3ccccc32)c(=O)n1C(C)C`, the activity change vs negative control was 54.6%.

On to `O=C(O)c1cc(NN=C2c3ccccc3-c3ccccc32)ccc1Cl`, for which the activity change vs negative control is 63.8%.

As to `Oc1c(Br)cc(Br)cc1C=Nc1ccc2[nH]ncc2c1`, the activity change vs negative control was 54.4%.

Regarding `COc1ccc(S(=O)(=O)Nc2cccc(-n3cnnn3)c2)cc1`, the activity change vs negative control is 11.8%.

As for `O=C(COc1ccc(C(=O)c2ccccc2)cc1)Nc1cccnc1`, the activity change vs negative control is -20.5% (active).

`Cc1nn(C)c(C(=O)NC(=S)Nc2ccc([N+](=O)[O-])cc2)c1Cl`: the activity change vs negative control was 29.3%.

On to `O=C(CCSc1ccc(Br)cc1)c1ccc(O)cc1`, for which the activity change vs negative control is 8.7%.

On to `O=[N+]([O-])c1ccc(S(=O)(=O)Nc2ccc(S(=O)(=O)N3CCCC3)cc2)cc1`, for which the activity change vs negative control is -0.3% (active).

Turning to `Nc1nc2c(s1)CCc1c-2cnn1-c1ccccc1`, the activity change vs negative control is -0.2% (active).

As for `O=C(NC(=S)Nc1ccccc1N1CCCC1)c1ccccc1Br`, the activity change vs negative control was -8.3% (active).

Turning to `COCCCNC(=O)CCc1nnc(Cc2ccc(-c3ccccc3)cc2)o1`, the activity change vs negative control was 26.3%.

On to `CSc1ccc(S(=O)(=O)N2CCC(C(=O)Nc3ccccc3C(F)(F)F)CC2)cc1`, for which the activity change vs negative control is -0.2% (active).

Turning to `CC1CCN(S(=O)(=O)c2ccc3nc(N4CCN(c5ccccc5)CC4)ccc3c2)CC1`, the activity change vs negative control was 4.3%.

For the molecule `Cc1ccc(C(C#N)c2ccc3c(C(F)(F)F)cc(C(F)(F)F)nc3n2)cc1` (stereo unspecified), the activity change vs negative control was 17.2%.

Turning to `O=C(Nc1nc2c(F)cc(F)cc2s1)C1COc2ccccc2O1` (stereo unspecified), the activity change vs negative control is 3.8%.

For `Cc1ccc(C(=C2C3C=CC2C2C(=O)NC(=O)C32)c2ccc(C)cc2)cc1` (stereo unspecified), the activity change vs negative control is -2.6% (active).

As for `COc1ccc(CCNC(=O)C(=O)Nc2ccc3c(c2)OCO3)cc1OC`, the activity change vs negative control is 8.8%.

Consider `CCn1c(=S)[nH]c2sc3c(c2c1=O)CCCCC3`, for which the activity change vs negative control is 126%.

As to `Cc1ccc(-c2n[nH]c(=S)nc2-c2ccc(C)cc2)cc1`, the activity change vs negative control was 15.9%.

For `CC(C)c1nc2sc3c(=S)nc[nH]c3c2c2c1CCC2`, the activity change vs negative control is 45.5%.

As to `COc1ccc(NC(=O)CSCC(=O)Oc2c(OC)cccc2OC)cc1`, the activity change vs negative control was -7.6% (active).

In the case of `S=c1nc(C2CCCCC2)n(-c2ccccc2)[nH]1`, the activity change vs negative control is 72.6%.

In the case of `O=C(CNCC1CCCO1)N1CCCCCC1` (stereo unspecified), the activity change vs negative control is 8.2%.

On to `CCCOc1ccc(C(=O)NNC(=S)NC(=O)c2ccccc2)cc1`, for which the activity change vs negative control was -1.3% (active).

For the molecule `CC(C)c1ccc(NC(=O)C2CC3CCC2C3)cc1` (stereo unspecified), the activity change vs negative control is 45.1%.

For the molecule `Cc1sc2ncnc(SCC(=O)c3ccc(O)cc3O)c2c1C`, the activity change vs negative control was 24.3%.

As for `COC(=O)c1c(NS(=O)(=O)Cc2ccccc2)sc2c1CCCC2`, the activity change vs negative control was 56.6%.

Take `C/C(=N\Nc1nc(C)c(C)s1)c1ccc([N+](=O)[O-])cc1`: the activity change vs negative control is 31.5%.

Consider `CC(C)(C)c1ccc(C(=O)NC(=S)N2CCCCCC2)cc1`, for which the activity change vs negative control was 40.6%.

Consider `O=C(Nc1ccsc1C(=O)O)c1ccccc1Cl`, for which the activity change vs negative control was 14.8%.

On to `CN(CC(=O)Nc1nc2ccccc2s1)S(=O)(=O)c1ccc(Cl)cc1`, for which the activity change vs negative control was -3.4% (active).

In the case of `C=CCNC(=S)Nc1nc2c(cc1C(=O)OCC)CCCC2`, the activity change vs negative control was 15.6%.

As for `COC(=O)c1ccc(NC(=S)NC(=O)c2cc(-c3ccccc3)nc3ccccc23)cc1`, the activity change vs negative control was 28.9%.

For the molecule `CCOC(=O)N1CCN(c2c(-c3ccc(C)c(C)c3)c(=O)c2=O)CC1`, the activity change vs negative control was 20.5%.

`O=C1c2ccccc2C(=O)N1c1cccnc1`: the activity change vs negative control is 6.9%.

As for `O=c1c2ccccc2nc(-c2ccc(Cl)c(Cl)c2)n1O`, the activity change vs negative control was 91.4%.

As to `O=C1CC(O)(C(F)(F)F)Oc2c1ccc1ccccc21` (stereo unspecified), the activity change vs negative control was 49.7%.

In the case of `CC(C)(C)c1cc(-c2n[nH]c(=S)n2-c2ccccc2F)n[nH]1`, the activity change vs negative control is 39.3%.

For the molecule `COc1cccc(C=NCCCN=Cc2cccc(OC)c2O)c1O`, the activity change vs negative control is 37.4%.

With `CCOC(=O)c1c(O)c2ccccc2n(C)c1=O`, the activity change vs negative control was 17.5%.

Consider `O=c1cc(-c2c(F)c(F)c(F)c(F)c2F)oc2ccccc12`, for which the activity change vs negative control was 41.6%.
